Source: PubChem BioAssay (several laboratories)
ADAM17 inh: inhibitors of human ADAM17; hit rate 0.83% among 370,000; recombinant ADAM17, EDANS/DABCYL FRET peptide cleavage; inhibition, % at 6.95 µM; P78536;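 active = inhibition above the mean of compounds lying between control limits plus 3 SD, set per campaign, cut at about 8.5% in these data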;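 also: 0% = DMSO-only wells as the low control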
proKLK7 act: activates the human kallikrein-7 zymogen; activation, % at 7 µM; hit rate 0.9% among 370,000; purified proKLK7, EDANS-DABCYL substrate fluorescence; 100% is mature enzyme control, 0% vehicle;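 active = activation above the mean of all tested compounds plus 3 SD, computed per campaign excluding outliers beyond control limits, cut at about 13% in these data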
Target sequence (P49862 whole entry, looked up): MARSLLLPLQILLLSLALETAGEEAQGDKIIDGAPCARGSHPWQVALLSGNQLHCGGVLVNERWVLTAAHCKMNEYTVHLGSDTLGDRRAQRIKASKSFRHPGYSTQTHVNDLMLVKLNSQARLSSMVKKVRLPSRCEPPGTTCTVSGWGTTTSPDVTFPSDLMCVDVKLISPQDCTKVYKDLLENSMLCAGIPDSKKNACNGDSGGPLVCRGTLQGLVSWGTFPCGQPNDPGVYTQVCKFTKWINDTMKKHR
FGF22 binding: FGF22 (human) thermal shift binding | Q9HCT0 | recombinant FGF22 thermal shift, SYPRO orange fluorescence; percent of sucrose octasulfate shift, DMSO zero | activity (Tm shift, normalised), % at 9.99 µM | hit rate 1.5% among 340,000;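 active = mean Tm shift, scaled 0 neutral to 100 positive control, at about 1.3% or above, every replicate too, limit read from the data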
Target sequence (Q9HCT0 whole entry, looked up): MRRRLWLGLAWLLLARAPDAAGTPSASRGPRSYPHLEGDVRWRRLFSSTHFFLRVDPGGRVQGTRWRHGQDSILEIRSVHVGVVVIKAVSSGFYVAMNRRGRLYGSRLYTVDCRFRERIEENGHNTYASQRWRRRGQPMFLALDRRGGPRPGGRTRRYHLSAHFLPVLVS
rRNA inh HTS: selective bacterial rRNA inhibition in E. coli | E. coli WT GFP vs humanized-ribosome RFP mutants, fluorescence, 24 h; stronger effect = lower value; DMSO median 0, no signal -100 | GFP signal change (wild-type ribosome), % (no concentration beside the values) | hit rate 1.6% among 350,000;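 active = significant combined selectivity score with lowered wild-type GFP, culture density cut under 30%, mutant RFP and density less affected; inactive = any of these conditions unmet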
ADAM10 inh: inhibits human ADAM10; O14672; recombinant ADAM10, EDANS/DABCYL FRET peptide cleavage, 3 h; inhibition, % at 7 µM; hit rate 0.62% among 370,000; AID 720582;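 active = inhibition above a per-campaign cutoff equal to the mean of compounds falling between control-based bounds plus 3 SD, cut at about 20% in these data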;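 also: 0% = DMSO wells while the 100% control is not disclosed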
The depositor's hits bear a star; . = no result given. A selection: hits, their analogues and other compounds. The true share with any hit is near 3.8%.

SMILES	ADAM17 inh	proKLK7 act	FGF22 binding	rRNA inh HTS	ADAM10 inh
Cc1cc(C2(c3ccc(O)c(C)c3)C(=O)N(C)c3ccc(Br)cc32)ccc1O	7.0	-0.2	-0.2	-40.3*	17.3
CCCn1c(N)c(C(=O)CSc2nnc(C3CC3)n2-c2ccccc2)c(=O)[nH]c1=O	-3.8	-0.1	0.0	1.2	-7.5
O=C(COc1ccc(Cl)cc1Cl)c1ccc[nH]1	-3.1	-0.8	0.1	-30.6*	1.3
CCOC(=O)c1c(N)sc(C(=O)Nc2ccccc2F)c1C	-2.9	-0.7	0.1	-26.5*	-8.8
COc1ccccc1NC(=O)c1ccc(NC(=O)CN(C)Cc2ccccc2F)cc1	-0.5	0.3	43.3*	-30.9	0.4
COc1cc(/C=C/C(=O)Nc2ccc(OC)c(S(=O)(=O)N3CCOCC3)c2)ccc1OC(F)F	1.6	-1.2	1.6*	-4.8	7.1
CCCNC(=O)N1C[C@@H](O)COC[C@H]2O[C@@H](CC(=O)N3CCC(Cc4ccccc4)CC3)CC[C@@H]21	.	.	-0.1	2.0	.
Cc1ccc(Nc2nc(Cl)nc3ncn(C)c23)c(C)c1	-3.1	-0.5	-0.1	-36.0*	-9.3
CC1=C([N+](=O)[O-])C(c2ccccc2)C2=C(N1)c1ccccc1C2=O (stereo unspecified)	1.1	0.7	.	.	5.4
C[C@H](NC(=O)[C@H]1[C@H](CO)[C@H]2Cn3c(cccc3=O)[C@H]2N1CC1CCCCC1)c1ccccc1	.	.	.	-7.9	.
COCCN(Cc1cc2cc3c(cc2nc1Cl)OCO3)C(=O)Nc1ccc(F)cc1	-2.2	0.4	0.0	-26.6*	-7.2
Cc1ccc(NC(=O)c2ccc(NCCCN3CCC(C)CC3)c([N+](=O)[O-])c2)c(C)c1	-2.6	0.3	-0.1	-2.5	-9.1
C[C@H]1CN([C@@H](C)CO)C(=O)Cc2cc(NS(=O)(=O)c3ccccc3)ccc2O[C@@H]1CN(C)Cc1ccncc1	.	.	0.0	-8.3	.
Cc1nn(C)cc1CNC(=O)Nc1cccc(Cl)c1	-0.9	-0.2	.	.	-11.3
CC1(C)Cc2ccccc2C(CSc2ccccc2C(=O)O)=N1	-0.2	-0.5	.	-24.9*	0.6
Cc1ccc(S(=O)(=O)N2CCN(C(=O)c3cc(S(=O)(=O)N4CCOCC4)c(Cl)cc3Cl)CC2)cc1	-7.1	0.4	0.0	2.9	-2.3
C[C@@H]1CN([C@@H](C)CO)C(=O)c2cc(C#Cc3cccnc3)cnc2O[C@H]1CN(C)Cc1ccc(F)cc1	.	.	-0.1	4.0	.
CCCNC(=O)Nc1ccc2c(c1)C(=O)N(C)C[C@H](OC)[C@H](C)CN(C(=O)C1CCCCC1)[C@H](C)CO2	.	.	.	-0.6	.
NS(=O)(=O)c1ccc(NC(=O)CSc2nnc(NC3CC3)s2)cc1	-0.7	-0.1	-0.5	5.8	-7.9
COCCCN1C(=O)C(=O)/C(=C(/O)c2ccc(S(=O)(=O)N3CCCCC3)cc2)C1c1ccc(O)cc1 (stereo unspecified)	1.9	-0.4	43.2*	3.0	5.7
O=C(NC(=S)Nc1ccccc1N1CCOCC1)c1cccs1	3.8	-0.3	-0.3	-29.0*	14.8
CC(=O)Nc1ccc2c(c1)C(=O)N(C)[C@@H]1CC[C@H](CC(=O)NCC3CCCCC3)O[C@H]1CO2	.	.	-0.2	-11.0	.
Cc1nonc1CN(C)C(=O)c1ccc(OC2CCN(C(=O)c3cccnc3)CC2)cc1	2.1	0.0	44.1*	.	0.9
O=[N+]([O-])c1cccc(/C=N/Nc2nc(NCc3ccccc3)nc(N3CCOCC3)n2)c1O	1.1	-0.5	43.7*	6.4	3.1
CCCCCCCCNC(=O)c1cccnc1SCC(=O)Nc1ccccc1OC	-0.8	-0.2	38.6*	-1.4	-4.0
SMILES	ADAM17 inh	proKLK7 act	FGF22 binding	rRNA inh HTS	ADAM10 inh
Cc1[nH]c(=O)nc(NN=Cc2ccc(Cl)cc2)c1C(=O)Nc1ccc(Cl)cc1	-1.3	0.0	43.4*	3.7	2.5
O=[N+]([O-])c1ccc(CSc2nnc(SCc3ccccc3)s2)cc1	4.0	-0.1	43.6*	2.5	7.9
COC(=O)c1ccc(Cc2ccc(C(=O)OC)o2)o1	-0.9	0.1	.	7.8	0.9
Oc1cccc(NC(=S)N=Nc2c(O)[nH]c3ccc(Br)cc23)c1	1.2	0.5	0.4	-37.2*	3.2
CC(C)(C)c1cc(CCC(=O)Nc2ccncc2)cc(C(C)(C)C)c1O	1.0	0.1	18.4*	-21.8	8.4
CC(NC(=O)COc1ccc(N(C)S(=O)(=O)c2ccccc2)cc1)c1ccccc1 (stereo unspecified)	4.1	0.4	43.0*	-14.5	8.4
C[C@@H]1CN([C@@H](C)CO)S(=O)(=O)c2ccc(C3=CCCC3)cc2O[C@H]1CN(C)C(=O)Cc1ccncc1	.	.	0.0	3.8	.
C/C=C/C(=O)OCC(=O)Nc1ccc(C)c(S(=O)(=O)N(C)C)c1	0.8	0.1	43.6*	9.7	-2.4
